Read-out in test [1]: Tumor necrosis factor receptor superfamily member 6 (Homo sapiens) (UniProt P25445)
The experiment in a line: LTEA_HepaRG_FAS: Life Technologies and Expression Analysis (LTEA) Assay for Fas cell surface death receptor (FAS) using HepaRG (AID 2283447). The settings on record: mRNA level, 48 h; actives raise or lower the signal. A digest of the protocol:
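Differentiated HepaRG cells in serum-free induction medium were exposed 48 h to 8 half-log concentrations up to 100 uM in 0.5% DMSO, in duplicate. FAS mRNA was measured by qRT-PCR normalised to ACTB, GAPDH and POLR2A; bidirectional fit versus DMSO.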

Read-out in test [2]: Fatty acid synthase (Homo sapiens) (UniProt P49327)
The experiment in a line: LTEA_HepaRG_FASN: Life Technologies and Expression Analysis (LTEA) Assay for Fatty Acid Synthase (FASN) using HepaRG (AID 2283448).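 As to AC50: differentiated human HepaRG liver cells in serum-free induction medium.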 Particulars: mRNA level, 48 h; actives raise or lower the signal. The method, boiled down:
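In human HepaRG cultures, 48 h chemical exposure (up to 100 uM, 0.5% DMSO) preceded TaqMan qRT-PCR of FASN.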

Read-out in test [3]: Cyclin D2 (CCND2), CCND2 (gene 894)
Put plainly: LTEA_HepaRG_CCND2: Life Technologies and Expression Analysis (LTEA) Assay for Cyclin D2 (CCND2) using HepaRG (AID 2283449).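 Also: CCND2 transcript measured by TaqMan qRT-PCR and normalised to three housekeeping genes.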 Particulars: mRNA level, 48 h; actives raise or lower the signal. The method, boiled down:
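HepaRG, 48 h dosing, 8-pt half-log curve from 100 uM, 0.5% DMSO; duplicate wells. Readout: CCND2 transcript by microfluidic qRT-PCR, housekeeping-normalised; bidirectional fit vs DMSO baseline.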

Read-out in test [4]: Cyclin Dependent Kinase Inhibitor 1A (CDKN1A), CDKN1A (gene 1026)
The experiment in a line: LTEA_HepaRG_CDKN1A: Life Technologies and Expression Analysis (LTEA) Assay for Cyclin Dependent Kinase Inhibitor 1A (CDKN1A) using HepaRG (AID 2283450). The settings on record: mRNA level, 48 h; actives raise or lower the signal. The method, boiled down: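 Gain or loss of CDKN1A transcript is scored by bidirectional fitting against 0.5% DMSO vehicle. Human HepaRG cultures receive chemicals for 48 h across an 8-point series peaking at 100 uM; expression comes from qRT-PCR.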

Read-out in test [5]: Cyclin D1 (CCND1), CCND1 (gene 595)
Put plainly: LTEA_HepaRG_CCND1: Life Technologies and Expression Analysis (LTEA) Assay for Cyclin D1 (CCND1) using HepaRG (AID 2283451). The settings on record: mRNA level, 48 h; actives raise or lower the signal. A digest of the protocol: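 Expression change is measured by qRT-PCR in HepaRG cells after 48 h treatment across eight concentrations topping at 100 uM, with duplicate wells and DMSO (0.5%) serving as baseline for bidirectional fitting.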

Read-out in test [6]: catalase (CAT), CAT (gene 847)
Put plainly: LTEA_HepaRG_CAT: Life Technologies and Expression Analysis (LTEA) Assay for catalase (CAT) using HepaRG (AID 2283452). Particulars: mRNA level, 48 h; actives raise or lower the signal. The method, boiled down:
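HepaRG cells in serum-free induction medium, 0.5% DMSO vehicle, exposed 48 h in duplicate over 8 half-log concentrations from 100 uM. CAT mRNA measured by qRT-PCR, normalized to ACTB, GAPDH, POLR2A; bidirectional fit versus DMSO.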

Read-out in test [7]: flavin-containing dimethylaniline monooxygenases 3 (FMO3), FMO3 (gene 2328)
Put plainly: LTEA_HepaRG_FMO3: Life Technologies and Expression Analysis (LTEA) Assay for flavin-containing dimethylaniline monooxygenases 3 (FMO3) using HepaRG (AID 2283453).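 As to AC50: differentiated human HepaRG liver cells in serum-free induction medium.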 The settings on record: mRNA level, 48 h; actives raise or lower the signal. A digest of the protocol:
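Eight-point concentration-response in serum-free HepaRG cultures (top 100 uM, 0.5% DMSO, 48 h). Read-out: FMO3 mRNA level normalized to three endogenous control genes, fitted bidirectionally versus vehicle.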

Read-out in test [8]: CFLAR gene, CFLAR (gene 8837)
The experiment in a line: LTEA_HepaRG_CFLAR: Life Technologies and Expression Analysis (LTEA) Assay for CFLAR gene using HepaRG (AID 2283455). Particulars: mRNA level, 48 h; actives raise or lower the signal. A digest of the protocol:
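qRT-PCR read-out (Fluidigm/TaqMan) of CFLAR mRNA, normalized to three housekeeping genes, in differentiated human HepaRG cells after 48 h chemical exposure; 8-point half-log series from 100 uM in 0.5% DMSO; bidirectional curve fitting versus DMSO.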

Read-out in test [9]: Forkhead box O1 (FOXO1), FOXO1 (gene 2308)
The experiment in a line: LTEA_HepaRG_FOXO1: Life Technologies and Expression Analysis (LTEA) Assay for Forkhead box O1 (FOXO1) using HepaRG (AID 2283456). Particulars: mRNA level, 48 h; actives raise or lower the signal. The method, boiled down:
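HepaRG, 48 h exposure, 8-pt half-log series from 100 uM in 0.5% DMSO, duplicates; Fluidigm qRT-PCR mRNA, housekeeping-normalised; bidirectional fit vs DMSO baseline.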

Read-out in test [10]: growth arrest and DNA damage 45 (GADD45A), GADD45A (gene 1647)
Put plainly: LTEA_HepaRG_GADD45A: Life Technologies and Expression Analysis (LTEA) Assay for growth arrest and DNA damage 45 (GADD45A) using HepaRG (AID 2283458). The settings on record: mRNA level, 48 h; actives raise or lower the signal. A digest of the protocol:
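Eight-point concentration-response in HepaRG cells: 48 h chemical exposure, 0.5% DMSO vehicle, top dose 100 uM. Normalized qRT-PCR mRNA readout with bidirectional fitting relative to DMSO.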

Read-out in test [11]: Forkhead box O3 (FOXO3), FOXO3 (gene 2309)
Put plainly: LTEA_HepaRG_FOXO3: Life Technologies and Expression Analysis (LTEA) Assay for Forkhead box O3 (FOXO3) using HepaRG (AID 2283459). Particulars: mRNA level, 48 h; actives raise or lower the signal. The method, boiled down:
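qRT-PCR readout of FOXO3 transcript, normalized to three housekeeping genes (ACTB, GAPDH, POLR2A); gain or loss fitted against 0.5% DMSO vehicle. HepaRG cells, 48 h chemical exposure, 8-point half-log series, top 100 uM.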

Read-out in test [12]: ABC Transporter (ABCB1), ABCB1 (gene 5243)
Put plainly: LTEA_HepaRG_ABCB1: Life Technologies and Expression Analysis (LTEA) Assay for ABC Transporter (ABCB1) using HepaRG (AID 2283460). Particulars: mRNA level, 48 h; actives raise or lower the signal. A digest of the protocol:
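HepaRG, 48 h exposure, 8-pt half-log series from 100 uM, 0.5% DMSO vehicle, duplicates. Readout: ABCB1 transcript by Fluidigm TaqMan qRT-PCR, housekeeping-normalized; bidirectional curve fit vs DMSO baseline.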

Read-out in test [13]: growth arrest and DNA damage 45 (GADD45B), GADD45B (gene 4616)
Put plainly: LTEA_HepaRG_GADD45B: Life Technologies and Expression Analysis (LTEA) Assay for growth arrest and DNA damage 45 (GADD45B) using HepaRG (AID 2283461). Particulars: mRNA level, 48 h; actives raise or lower the signal. The method, boiled down:
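Human HepaRG monolayers receive chemicals for 48 h at eight half-log concentrations, highest 100 uM, in 0.5% DMSO. Expression is measured by TaqMan qRT-PCR and normalized to ACTB, GAPDH and POLR2A.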

Read-out in test [14]: ABC Transporter (ABCC3), ABCC3 (gene 8714)
Put plainly: LTEA_HepaRG_ABCC3: Life Technologies and Expression Analysis (LTEA) Assay for ABC Transporter (ABCC3) using HepaRG (AID 2283462). The settings on record: mRNA level, 48 h; actives raise or lower the signal. The method, boiled down:
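Transcriptional change of ABCC3 in HepaRG after 48 h treatment, determined by qRT-PCR normalized to endogenous controls. Concentrations spanned eight half-log steps to 100 uM in 0.5% DMSO.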

Read-out in test [15]: ABC Transporter (ABCB11), ABCB11 (gene 8647)
Put plainly: LTEA_HepaRG_ABCB11: Life Technologies and Expression Analysis (LTEA) Assay for ABC Transporter (ABCB11) using HepaRG (AID 2283463). The settings on record: mRNA level, 48 h; actives raise or lower the signal. A digest of the protocol:
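HepaRG, 48 h exposure, 8-pt half-log CRC top 100 uM, 0.5% DMSO vehicle, duplicates. Readout: TaqMan qRT-PCR of ABCB11 mRNA, housekeeping-normalized (ACTB/GAPDH/POLR2A). Bidirectional fit vs DMSO baseline.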

Read-out in test [16]: ABC Transporter (ABCC2), ABCC2 (gene 1244)
Put plainly: LTEA_HepaRG_ABCC2: Life Technologies and Expression Analysis (LTEA) Assay for ABC Transporter (ABCC2) using HepaRG (AID 2283464). Particulars: mRNA level, 48 h; actives raise or lower the signal. A digest of the protocol:
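After plating and 48 h culture, HepaRG medium is replaced with serum-free induction medium and chemicals are added (8 concentrations, max 100 uM, 0.5% DMSO) for 48 h. Total RNA then undergoes qRT-PCR for ABCC2 with housekeeping normalization.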

Read-out in test [17]: Broad substrate specificity ATP-binding cassette transporter ABCG2 (Homo sapiens) (UniProt Q9UNQ0)
The experiment in a line: LTEA_HepaRG_ABCG2: Life Technologies and Expression Analysis (LTEA) Assay for ABC Transporter (ABCG2) using HepaRG (AID 2283465). The settings on record: mRNA level, 48 h; actives raise or lower the signal. The method, boiled down:
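HepaRG, 48 h exposure, 8-pt half-log series from 100 uM, 0.5% DMSO vehicle, duplicates. Readout: ABCG2 transcript by qRT-PCR (Fluidigm array), housekeeping-normalized; bidirectional curve fit relative to DMSO baseline.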

Test [18] can be described thus: CEETOX_H295R_ESTRONE: CeeTox H295R High-throughput Steroidogenesis Assay for Estrone (AID 2283441).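 Also: estrone secreted into medium measured by LC-MS/MS after dansyl derivatization.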 Particulars: actives raise or lower the signal. A digest of the protocol:
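Forskolin-stimulated H295R cells are treated 48 h with chemical, and estrone in the medium is measured by LC-MS/MS. Activity is fitted in both directions relative to DMSO controls, with chemicals diluted until MTT viability reaches at least 70%.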

The nature of test [19]: CEETOX_H295R_PROG: CeeTox H295R High-throughput Steroidogenesis Assay for Progesterone (PROG) (AID 2283442).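 As to AC50: human H295R adrenal cells primed with 10 µM forskolin before dosing.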 The settings on record: actives raise or lower the signal. The method, boiled down:
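Measured analyte is progesterone secreted by H295R cells at 48 h of chemical treatment, following 10 uM forskolin priming. Quantitation used HPLC-MS/MS against a 7-point standard curve; cytotoxicity was checked by MTT absorbance.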

Test [20] in a line: CEETOX_H295R_TESTO: CeeTox H295R High-throughput Steroidogenesis Assay for Testosterone (TESTO) (AID 2283457).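 As to AC50: cells exposed to chemicals for 48 h before medium collection.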 The settings on record: actives raise or lower the signal. A digest of the protocol: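 Steroidogenesis in H295R cells following OECD 456 with minor changes; 48 h exposure. Medium testosterone by HPLC-MS/MS, DMSO as baseline, with MTT viability run in parallel.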

Active and inactive are the calls of the source. The calls were made as follows: active = hit-call score of the fitted dose curve at least 0.9, where 1 is the maximum; inactive = score below 0.9.

Chain of Broad substrate specificity ATP-binding cassette transporter ABCG2 (Homo sapiens) (Q9UNQ0 whole entry, looked up): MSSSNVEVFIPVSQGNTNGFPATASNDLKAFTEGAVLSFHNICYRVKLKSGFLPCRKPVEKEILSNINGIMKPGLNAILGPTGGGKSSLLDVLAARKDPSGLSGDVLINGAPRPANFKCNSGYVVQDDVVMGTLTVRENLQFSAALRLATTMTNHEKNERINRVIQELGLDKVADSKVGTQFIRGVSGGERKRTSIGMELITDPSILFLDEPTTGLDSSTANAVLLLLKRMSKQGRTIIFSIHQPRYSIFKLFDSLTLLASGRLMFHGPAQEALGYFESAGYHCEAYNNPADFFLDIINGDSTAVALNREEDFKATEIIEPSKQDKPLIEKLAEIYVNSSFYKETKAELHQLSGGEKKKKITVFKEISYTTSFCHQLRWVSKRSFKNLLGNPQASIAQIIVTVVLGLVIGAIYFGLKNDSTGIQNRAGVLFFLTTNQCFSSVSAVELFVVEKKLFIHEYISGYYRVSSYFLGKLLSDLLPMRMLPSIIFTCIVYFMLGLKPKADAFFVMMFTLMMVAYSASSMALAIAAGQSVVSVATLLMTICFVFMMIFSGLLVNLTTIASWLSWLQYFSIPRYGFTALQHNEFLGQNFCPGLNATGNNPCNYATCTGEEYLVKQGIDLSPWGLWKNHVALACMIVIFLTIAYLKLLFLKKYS
Chain of Fatty acid synthase (Homo sapiens) (P49327 whole entry, looked up): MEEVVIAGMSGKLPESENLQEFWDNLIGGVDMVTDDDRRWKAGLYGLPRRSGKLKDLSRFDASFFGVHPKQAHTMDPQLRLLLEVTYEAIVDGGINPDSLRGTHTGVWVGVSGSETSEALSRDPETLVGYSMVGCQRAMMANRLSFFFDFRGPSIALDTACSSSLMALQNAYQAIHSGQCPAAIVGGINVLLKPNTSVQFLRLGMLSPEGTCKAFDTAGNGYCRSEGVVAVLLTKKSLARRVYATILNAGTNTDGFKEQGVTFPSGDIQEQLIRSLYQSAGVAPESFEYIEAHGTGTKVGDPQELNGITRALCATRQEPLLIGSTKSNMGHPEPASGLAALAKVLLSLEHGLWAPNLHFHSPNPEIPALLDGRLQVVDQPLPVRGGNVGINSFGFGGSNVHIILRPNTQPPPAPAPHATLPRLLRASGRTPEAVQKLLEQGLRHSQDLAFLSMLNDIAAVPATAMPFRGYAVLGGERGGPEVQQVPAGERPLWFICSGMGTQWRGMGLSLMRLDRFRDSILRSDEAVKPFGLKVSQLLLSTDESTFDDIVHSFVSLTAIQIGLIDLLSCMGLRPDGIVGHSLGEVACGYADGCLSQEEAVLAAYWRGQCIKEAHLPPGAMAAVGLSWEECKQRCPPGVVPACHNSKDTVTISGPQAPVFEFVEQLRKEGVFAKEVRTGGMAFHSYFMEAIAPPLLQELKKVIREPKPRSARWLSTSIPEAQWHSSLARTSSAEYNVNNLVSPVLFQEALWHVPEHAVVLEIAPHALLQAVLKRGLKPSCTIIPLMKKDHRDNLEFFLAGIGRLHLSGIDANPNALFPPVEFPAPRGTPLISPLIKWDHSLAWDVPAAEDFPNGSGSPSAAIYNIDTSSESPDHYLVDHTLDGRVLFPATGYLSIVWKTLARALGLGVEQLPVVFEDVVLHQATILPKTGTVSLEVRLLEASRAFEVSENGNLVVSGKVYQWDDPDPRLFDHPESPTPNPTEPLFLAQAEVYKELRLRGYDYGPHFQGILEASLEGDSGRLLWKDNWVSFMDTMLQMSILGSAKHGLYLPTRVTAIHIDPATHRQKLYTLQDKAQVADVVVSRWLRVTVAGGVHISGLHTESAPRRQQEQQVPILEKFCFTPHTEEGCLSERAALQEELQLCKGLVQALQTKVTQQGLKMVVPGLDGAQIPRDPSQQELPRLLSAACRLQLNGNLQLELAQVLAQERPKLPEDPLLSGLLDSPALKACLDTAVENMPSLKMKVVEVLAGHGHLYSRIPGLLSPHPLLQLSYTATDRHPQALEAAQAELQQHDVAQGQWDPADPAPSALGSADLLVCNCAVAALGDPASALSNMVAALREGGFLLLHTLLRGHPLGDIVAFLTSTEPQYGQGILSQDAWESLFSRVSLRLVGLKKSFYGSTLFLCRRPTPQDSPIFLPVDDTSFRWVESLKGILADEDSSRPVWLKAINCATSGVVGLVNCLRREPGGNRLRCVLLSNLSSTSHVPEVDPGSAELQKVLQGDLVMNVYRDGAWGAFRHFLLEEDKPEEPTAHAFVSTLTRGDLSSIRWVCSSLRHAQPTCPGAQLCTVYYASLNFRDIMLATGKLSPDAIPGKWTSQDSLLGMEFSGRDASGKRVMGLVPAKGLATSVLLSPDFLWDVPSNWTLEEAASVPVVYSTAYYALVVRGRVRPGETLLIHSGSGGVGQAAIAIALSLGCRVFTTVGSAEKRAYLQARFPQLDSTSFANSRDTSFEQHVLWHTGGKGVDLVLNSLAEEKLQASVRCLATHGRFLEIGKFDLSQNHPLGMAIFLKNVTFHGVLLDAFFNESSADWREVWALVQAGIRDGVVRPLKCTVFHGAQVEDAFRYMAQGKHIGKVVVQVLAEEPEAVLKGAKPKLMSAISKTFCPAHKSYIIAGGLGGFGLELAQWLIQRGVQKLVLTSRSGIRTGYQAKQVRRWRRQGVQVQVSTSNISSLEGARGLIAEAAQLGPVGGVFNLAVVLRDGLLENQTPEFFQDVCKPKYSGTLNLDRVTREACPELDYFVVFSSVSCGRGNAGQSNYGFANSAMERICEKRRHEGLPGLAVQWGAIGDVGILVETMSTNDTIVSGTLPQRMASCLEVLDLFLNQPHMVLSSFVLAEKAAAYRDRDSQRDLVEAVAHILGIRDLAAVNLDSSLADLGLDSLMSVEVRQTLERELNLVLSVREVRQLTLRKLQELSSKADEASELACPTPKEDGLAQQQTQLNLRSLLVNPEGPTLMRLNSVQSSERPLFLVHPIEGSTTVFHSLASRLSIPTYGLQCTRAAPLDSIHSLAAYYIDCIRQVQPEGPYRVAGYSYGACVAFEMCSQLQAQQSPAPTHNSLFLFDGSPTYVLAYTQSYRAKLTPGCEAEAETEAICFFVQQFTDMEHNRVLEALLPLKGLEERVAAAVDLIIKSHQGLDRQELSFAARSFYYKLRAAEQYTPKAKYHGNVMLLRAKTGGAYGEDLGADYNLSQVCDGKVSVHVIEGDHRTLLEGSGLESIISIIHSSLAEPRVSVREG

As for `CC(=O)Nc1ccc(O)cc1`, the outcome in test [1], in [2], in test [3], in test [4], in test [5] and in [6] was inactive. In addition, the compound was called inactive in [7], in test [8], in [9], in [10], in test [11] and in test [12]. Moreover, the compound was called inactive in [13], in test [14], in test [15], in [16] and in test [17].

As a reminder, the AC50 is the midpoint of the concentration-response curve, whichever way the signal moves. In the case of `CCCCCc1ccc(O)cc1`, the compound was called inactive in test [18] and in test [19]. The concentration at half-maximal activity (AC50) in test [20] was 50 µM (active).

Turning to `c1cc[nH]c1`, the compound was called inactive in [19] and in [20].

`CC(C)CCOCCC(C)C`: the result in test [18], in [19] and in [20] was inactive.

`O=C(NCc1ncc(C(F)(F)F)cc1Cl)c1c(Cl)cccc1Cl`: the outcome in [18] and in test [20] was inactive. In addition, the AC50 in [19] was 7.48 µM (active).

Turning to `O=C(CCCN1CCC(O)(c2ccc(Cl)cc2)CC1)c1ccc(F)cc1`, the concentration at half-maximal activity (AC50) was 85.8 µM (active) in test [1]; 9.92 µM (active) in test [2]; 79.9 µM (active) in test [4]; 68.4 µM (active) in [6]; 73.7 µM (active) in test [7]; 81.2 µM (active) in test [9]. The concentration at half-maximal activity (AC50) in [10] was 75 µM (active); in test [12], 85.6 µM (active); in [14], 50 µM (active); in test [15], 80.1 µM (active); in [16], 80.7 µM (active). For the same compound, the outcome in [5], in test [8], in [11], in test [13] and in test [17] was inactive.

Regarding `CC(C)(c1ccc(Oc2ccc(N)cc2)cc1)c1ccc(Oc2ccc(N)cc2)cc1`, the outcome in [18] was inactive. In addition, the half-maximal activity concentration (AC50) in test [19] was 0.134 µM (active); in test [20], 0.334 µM (active).

As to `OCC(CO)(CBr)CBr`, the result in [1], in test [2], in [3], in [4], in test [5] and in test [6] was inactive. Besides, the call in test [7], in [8], in [9], in [10], in test [11] and in test [12] was inactive. Also, the compound was called inactive in test [13], in [14], in test [15], in test [16] and in test [17].

The values above are taken from PubChem BioAssay (EPA / NIEHS).
